# Measurements reported in PubChem BioAssay (NCI).
# Compounds without any hit were thinned out: in the full panel of roughly 83,000, 20% have a hit.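 Step 1: grow cells in 96-well plates. Step 2: add test compound at a single concentration. Step 3: incubate 48 h. Step 4: record percent growth.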 Unmarked numbers belong to inactive results. Activity calls are given as the source filed them. How the source made its calls: active means growth percent below 10; inactive means the rest.
# Columns and labels:
# Test in all cases: NCI-60 one-dose screen, 48 h (100 = growth as untreated, 0 = no growth, -100 = all killed)
# Conditions in all cases: 10 µM unless noted
# DU-145 prostate = system: DU-145 prostate
# K-562 leukemia = system: K-562 leukemia
# MALME-3M melanoma = system: MALME-3M melanoma
# MDA-MB-231 breast = system: MDA-MB-231 breast
# RXF 393 renal = system: RXF 393 renal
# SF-268 CNS = system: SF-268 CNS
# SF-295 CNS = system: SF-295 CNS
# SF-539 CNS = system: SF-539 CNS
# UACC-257 melanoma = system: UACC-257 melanoma
# M14 melanoma = system: M14 melanoma
# HCT-15 colon = system: HCT-15 colon
# SNB-75 CNS = system: SNB-75 CNS
# U251 CNS = system: U251 CNS
# PC-3 prostate = system: PC-3 prostate
# SK-MEL-5 melanoma = system: SK-MEL-5 melanoma
# UACC-62 melanoma = system: UACC-62 melanoma
# LOX IMVI melanoma = system: LOX IMVI melanoma
# SK-MEL-28 melanoma = system: SK-MEL-28 melanoma
# SNB-19 CNS = system: SNB-19 CNS
# HT29 colon = system: HT29 colon
Compound,growth (DU-145 prostate),growth (K-562 leukemia),growth (MALME-3M melanoma),growth (MDA-MB-231 breast),growth (RXF 393 renal),growth (SF-268 CNS),growth (SF-295 CNS),growth (SF-539 CNS),growth (UACC-257 melanoma),growth (M14 melanoma),growth (HCT-15 colon),growth (SNB-75 CNS),growth (U251 CNS),growth (PC-3 prostate),growth (SK-MEL-5 melanoma),growth (UACC-62 melanoma),growth (LOX IMVI melanoma),growth (SK-MEL-28 melanoma),growth (SNB-19 CNS),growth (HT29 colon)
COc1cc(/C=N/NC(=O)c2cnn3c2NC(c2ccccc2)C3)ccc1OC1CCCC1 (centres undefined),26.5%,18.7%,40.1%,52.7%,-27.9% (active),36.9%,6.52% (active),-15.6% (active),43.4%,22.8%,24.6%,-13.7% (active),33%,10.1%,25.6%,23.8%,21.7%,40.3%,,
CCCCCCCC/C=C\CCCCCCCCOc1cccc(CC(=O)NCC[N+](C)(C)C)c1,94.4%,85.5%,90.1%,87.3%,13.8%,71.5%,87.1%,92.2%,103%,75.3%,91.7%,59.1%,46.2%,36.4%,90.8%,80.8%,89%,99.6%,60.1%,
Cc1ccc2nc(NC(=O)CSC(=S)N3CCN(Cc4ccccc4)CC3)sc2c1,-96.9% (active),11.8%,-58% (active),-7.45% (active),-58% (active),-14.9% (active),-13.1% (active),1.99% (active),-63.4% (active),-56.7% (active),-37% (active),-93.2% (active),-46.3% (active),-40.2% (active),-96.4% (active),,-41.3% (active),-60% (active),-22.2% (active),
O=C(N/N=C(\CS(=O)(=O)c1ccccc1)c1cc2ccccc2oc1=O)c1ccccc1,111%,109%,110%,99.4%,132%,99.2%,101%,103%,94.6%,110%,107%,93.2%,96.3%,98.3%,105%,97.9%,96.6%,107%,99.8%,
C=CC[P+](c1ccccc1)(c1ccccc1)c1ccccc1,79.4%,27.2%,47.8%,67.9%,95.3%,79.2%,80%,61.1%,-3.34% (active),62.4%,98.1%,63.3%,,34.7%,33.4%,42%,66.4%,71.8%,,40%
Cc1nc2cc(Nc3nc(Nc4ccc(F)cc4)nc(N4CCCC4)n3)ccc2n1Cc1ccccc1,-41.5% (active),0.0326% (active),-61.6% (active),-59.7% (active),-83.5% (active),-26.3% (active),-26.8% (active),-25% (active),-22.7% (active),-48.1% (active),-33.4% (active),-15.1% (active),-70.9% (active),,-53.4% (active),,-86% (active),-10.6% (active),,-76.1% (active)
O=C(O)c1ccccc1Oc1cc(-c2ccco2)nc(OCCBr)n1,104%,100%,99.1%,105%,135%,98.7%,95.1%,105%,97.8%,104%,104%,99.7%,98.3%,,110%,94.9%,107%,119%,98.6%,
CC1(C)CC(=O)C2=C(C1)Nc1cc3c(cc1C2c1ccc(F)cc1)OCO3 (centres undefined),117%,87.8%,81.2%,108%,82.3%,92.5%,64.3%,102%,110%,115%,93.9%,77.3%,90.6%,93.5%,,98.7%,99.1%,92.6%,,93.2%
Cc1ccc(C)c2c1sc1nc3nc4sc5ccccc5n4c(=N)c3c(=O)n12,108%,132%,143%,93.5%,122%,95.6%,104%,101%,129%,94.8%,102%,73.7%,107%,71.5%,94.6%,120%,92.6%,110%,89.4%,
COc1cc(-c2nc3ccccc3o2)cc(CN2CCN(c3ccccc3)CC2)c1O,71.8%,40.1%,63%,69.3%,107%,83.3%,36.2%,94.7%,86.7%,52.5%,43.6%,65.7%,52.6%,,31.7%,34%,8.05% (active),87.2%,82.6%,
Cc1nc2cc(Nc3nc(N4CCCCC4)nc(N4CCOCC4)n3)ccc2n1Cc1ccccc1,5.36% (active),84.3%,-3.76% (active),9.6% (active),-5.84% (active),69%,78.9%,81.6%,60.4%,48.4%,21.3%,-12.7% (active),,47.1%,54.9%,32.1%,1.44% (active),46.6%,,-8.67% (active)
Cc1nc2cc(Nc3nc(N4CCOCC4)nc(N4CCN(C)CC4)n3)ccc2n1Cc1ccccc1,114%,90.3%,106%,100%,101%,96.2%,95.2%,91.3%,99.2%,110%,96%,71.2%,,96.7%,97.5%,102%,97.2%,106%,,109%
CN(C)C(=S)SCN1C(=O)c2ccc([N+](=O)[O-])cc2S1(=O)=O,94.3%,77.8%,92.8%,106%,113%,99.9%,101%,102%,102%,103%,95.2%,99.9%,93.5%,,101%,92.2%,92.9%,109%,94.3%,
FC(F)(F)c1cc(CNc2nc(Cl)ncc2Br)cc(C(F)(F)F)c1,98.9%,50.2%,91.1%,89%,92.6%,93.4%,88.4%,85%,80.8%,93.9%,79.7%,66.6%,,80.2%,95.4%,77.2%,98.4%,94%,,98.4%
O=C1C=CC(=O)N1CCCCCCCCCCN1C(=O)C=CC1=O,80.1%,5.56% (active),70%,104%,76.6%,103%,73.7%,91.1%,76.1%,77.8%,92.4%,95.7%,76.9%,,95.8%,102%,42.9%,97%,108%,
Cc1ccc(-c2c3c(N)c4c(nc3nc3c2c(C)nn3-c2ccccc2)CCCC4)cc1,105%,36.6%,107%,97.1%,97%,108%,100%,103%,92.2%,110%,99.3%,97.2%,,90.9%,104%,106%,93.9%,99.8%,,95.4%
Cn1cc(C(=O)NCCC(=N)N)cc1NC(=O)CN=C(N)N,104%,134%,106%,94.1%,114%,112%,110%,104%,99.9%,94.2%,111%,88.9%,98%,92.5%,101%,98%,97.5%,92.6%,101%,
